Out of some 5,500 compounds screened, about 2,000 (36%) were called active. Inconclusive results (about 18%) are left out. The list shows a part of the results. Unmarked numbers belong to inactive results. Cut-off read from the data, not from the text of the source: active = normalized growth mostly below about 0.91 (no sharp cut-off); inconclusive = no clear call, values can overlap the other calls; inactive = mostly above about 0.92.
Assay: chemical genetic growth profiling, strain panel (AID 1159580);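 note: tested at 20 µM; growth read once vehicle control cultures reached saturation at 30 °C; 1 = growth at the plate median or of vehicle wells; lower values mean less growth of the strain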
Details: S. cerevisiae deletion strains, growth OD
[1] = locus YHR030C, strain SLT2, active compounds read low
[2] = locus YHR079C, strain IRE1, active compounds read low
[3] = locus YJL095W, strain BCK1, active compounds read low
[4] = locus YJR066W, strain TOR1, active compounds read low
[5] = locus YLR113W, strain HOG1, active compounds read low
[6] = locus YNL183C, strain NPR1, active compounds read low
[7] = locus YOR231W, strain MKK1, active compounds read low
[8] = locus YPL256C, strain CLN2, active compounds read low

SMILES: CC(=O)OCC(=O)[C@H]1CCC2C3CC=C4C[C@@H](O)CC[C@]4(C)C3CC[C@@]21C (some centres undefined)
- normalized growth (locus YAL021C, strain ccr4, active compounds read low): 1.04
- normalized growth (locus YAL026C, strain drs2, active compounds read low): 0.971
- normalized growth (locus YAL030W, strain snc1, active compounds read low): 0.993
- normalized growth (locus YBL061C, strain skt5, active compounds read low): 0.969
- normalized growth (locus YBR009C, strain hhf1, active compounds read low): 0.819 (active)
- normalized growth (locus YBR023C, strain chs3, active compounds read low): 0.97
- normalized growth (locus YBR171W, strain sec66, active compounds read low): 1
- normalized growth (locus YBR231C, strain swc5, active compounds read low): 0.894 (active)
- normalized growth (locus YBR279W, strain paf1, active compounds read low): 0.998
- normalized growth (locus YCL011C, strain gbp2, active compounds read low): 0.858 (active)
- normalized growth (locus YCL016C, strain dcc1, active compounds read low): 0.983
- normalized growth (locus YCL061C, strain MRC1, active compounds read low): 0.893 (active)
- normalized growth (locus YCL069W, strain vba3, active compounds read low): 0.893 (active)
- normalized growth (locus YCR088W, strain abp1, active compounds read low): 0.965
- normalized growth (locus YDL005C, strain med2, active compounds read low): 0.885 (active)
- normalized growth (locus YDL040C, strain nat1, active compounds read low): 1.01
- normalized growth (locus YDR001C, strain nth1, active compounds read low): 1.01
- normalized growth (locus YDR069C, strain doa4, active compounds read low): 1.02
- normalized growth (locus YDR137W, strain rgp1, active compounds read low): 0.742 (active)
- normalized growth (locus YDR159W, strain sac3, active compounds read low): 0.753 (active)
- normalized growth (locus YDR195W, strain ref2): 1.4 [resistant] (active)
- normalized growth (locus YDR297W, strain sur2, active compounds read low): 1.02
- normalized growth (locus YDR334W, strain swr1, active compounds read low): 1.01
- normalized growth (locus YDR335W, strain msn5, active compounds read low): 0.908 (active)
- normalized growth (locus YDR392W, strain spt3, active compounds read low): 0.142 (active)
- normalized growth (locus YEL003W, strain gim4, active compounds read low): 0.894 (active)
- normalized growth (locus YEL037C, strain rad23, active compounds read low): 0.999
- normalized growth (locus YEL061C, strain CIN8 (second series), active compounds read low): 0.945
- normalized growth (locus YER015W, strain faa2, active compounds read low): 1.01
- normalized growth (locus YER016W, strain bim1, active compounds read low): 0.967
- normalized growth (locus YER111C, strain swi4, active compounds read low): 0.986
- normalized growth (locus YER155C, strain BEM2 (second series), active compounds read low): 0.337 (active)
- normalized growth (locus YFR010W, strain ubp6, active compounds read low): 0.976
- normalized growth (locus YGL167C, strain pmr1, active compounds read low): 1
- normalized growth (locus YGL173C, strain kem1, active compounds read low): 0.953
- normalized growth (locus YGL227W, strain vid30, active compounds read low): 0.935
- normalized growth (locus YGL240W, strain doc1, active compounds read low): 0.927
- normalized growth (locus YGL253W, strain hxk2, active compounds read low): 0.937
- normalized growth (locus YHR013C, strain ard1, active compounds read low): 0.87
- normalized growth (locus YHR027C, strain rpn1, active compounds read low): 1.05
- normalized growth [1]: 0.896
- normalized growth [2]: 0.915
- normalized growth (locus YHR142W, strain chs7, active compounds read low): 0.593 (active)
- normalized growth (locus YJL092W, strain hpr5, active compounds read low): 0.931
- normalized growth (locus YJL095W, strain BCK1 (second series), active compounds read low): 0.97
- normalized growth [3]: 0.956
- normalized growth (locus YJL115W, strain asf1, active compounds read low): 1.02
- normalized growth (locus YJL129C, strain trk1, active compounds read low): 0.696 (active)
- normalized growth (locus YJL154C, strain vps35, active compounds read low): 1.01
- normalized growth (locus YJL164C, strain tpk1, active compounds read low): 0.853 (active)
- normalized growth (locus YJL166W, strain qcr8, active compounds read low): 0.826 (active)
- normalized growth [4]: 0.913
- normalized growth (locus YKL160W, strain elf1, active compounds read low): 0.946
- normalized growth (locus YKR026C, strain gcn3, active compounds read low): 1.01
- normalized growth (locus YKR091W, strain srl3, active compounds read low): 1.02
- normalized growth (locus YLL001W, strain dnm1, active compounds read low): 0.829 (active)
- normalized growth (locus YLL026W, active compounds read low): 0.935
- normalized growth (locus YLL041C, strain sdh2, active compounds read low): 1.07 [resistant] (active)
- normalized growth (locus YLR027C, strain aat2, active compounds read low): 0.921 (active)
- normalized growth [5]: 0.882
- normalized growth (locus YLR221C, strain rsa3, active compounds read low): 0.816 (active)
- normalized growth (locus YLR258W, strain gsy2, active compounds read low): 0.963
- normalized growth (locus YLR262C, strain YPT6 (second series), active compounds read low): 0.583 (active)
- normalized growth (locus YLR320W, strain mms22, active compounds read low): 0.435 (active)
- normalized growth (locus YLR342W, strain FKS1, active compounds read low): 0.762 (active)
- normalized growth (locus YLR357W, strain rsc2, active compounds read low): 1.04
- normalized growth (locus YLR370C, strain arc18, active compounds read low): 1
- normalized growth (locus YLR384C, strain iki3, active compounds read low): 1.02
- normalized growth (locus YML120C, strain ndi1, active compounds read low): 0.805 (active)
- normalized growth (locus YMR058W, strain fet3, active compounds read low): 0.924
- normalized growth (locus YMR125W, strain sto1, active compounds read low): 0.829 (active)
- normalized growth (locus YMR129W, active compounds read low): 0.998
- normalized growth (locus YMR205C, strain PFK2, active compounds read low): 0.833 (active)
- normalized growth (locus YMR231W, strain pep5, active compounds read low): 1.02
- normalized growth (locus YNL071W, strain lat1, active compounds read low): 0.175 (active)
- normalized growth [6]: 0.956
- normalized growth (locus YNL209W, strain ssb2, active compounds read low): 1.08 [resistant] (active)
- normalized growth (locus YNL248C, strain rpa49, active compounds read low): 0.899
- normalized growth (locus YNL322C, strain KRE1 (second series), active compounds read low): 1.02
- normalized growth (locus YNR049C, strain mso1, active compounds read low): 0.991
- normalized growth (locus YOR001W, strain rrp6, active compounds read low): 1.02
- normalized growth (locus YOR070C, strain gyp1, active compounds read low): 1.03
- normalized growth (locus YOR080W, strain dia2, active compounds read low): 1.01
- normalized growth (locus YOR083W, strain WHI5, active compounds read low): 0.885 (active)
- normalized growth (locus YOR106W, strain vam3, active compounds read low): 0.913
- normalized growth [7]: 0.942
- normalized growth (locus YOR265W, strain rbl2, active compounds read low): 0.979
- normalized growth (locus YOR270C, strain vph1, active compounds read low): 0.669 (active)
- normalized growth (locus YOR290C, strain snf2, active compounds read low): 0.862 (active)
- normalized growth (locus YPL051W, strain arl3, active compounds read low): 1
- normalized growth (locus YPL078C, strain atp4, active compounds read low): 0.887 (active)
- normalized growth (locus YPL106C, strain sse1, active compounds read low): 1.3 [resistant] (active)
- normalized growth (locus YPL240C, strain hsp82, active compounds read low): 1.03
- normalized growth [8]: 0.906

SMILES: CC(=O)[C@H]1CCC2C3CC=C4C[C@@H](OS(=O)(=O)O)CC[C@]4(C)C3CC[C@@]21C (some centres undefined)
- normalized growth (locus YAL040C, strain CLN3, active compounds read low): 0.959
- normalized growth (locus YCL061C, strain MRC1 (second series), active compounds read low): 0.981
- normalized growth (locus YDR363W, strain ESC2, active compounds read low): 1.01
- normalized growth (locus YER002W, strain NOP16, active compounds read low): 0.979
- normalized growth (locus YMR263W, strain SAP30, active compounds read low): 0.978
- normalized growth (locus YMR307W, strain GAS1, active compounds read low): 0.997
- normalized growth (locus YNL175C, strain NOP13, active compounds read low): 0.988
- normalized growth (locus YNL197C, strain WHI3, active compounds read low): 1
- normalized growth (locus YNL224C, strain SQS1, active compounds read low): 0.984
- normalized growth (locus YNL322C, strain KRE1, active compounds read low): 0.964
- normalized growth (locus YOR083W, strain WHI5 (second series), active compounds read low): 0.975
- normalized growth (locus YPL241C, strain CIN2, active compounds read low): 0.984

SMILES: CC(=O)C1CCC2C3CC=C4CC(OS(=O)(=O)O)CC[C@]4(C)C3CC[C@]12C (some centres undefined)
- normalized growth [1]: 0.973
- normalized growth [2]: 0.984
- normalized growth [3]: 0.953
- normalized growth [4]: 0.877
- normalized growth [5]: 1.03
- normalized growth [6]: 0.902
- normalized growth [7]: 0.977
- normalized growth [8]: 0.975

— PubChem BioAssay AID1159580 (chemical genetic matrix, 2015)
